# Data reported in PMC7862700, “An all-to-all approach to the identification of sequence-specific readers for epigenetic DNA modifications on cytosine”.
# Legend:
# Assay in all cases: DAPPL (digital affinity profiling via proximity ligation, sequencing); 10 mM Tris-HCl pH 7.5, 50 mM NaCl, 1 mM DTT, 4% glycerol, room temperature, 30 min; GST-TFs on glutathione beads, 16-mer random dsDNA library, 0.1% formaldehyde crosslink after washing; high values mean tight binding
# [1] = molecular target: T1, FEV (Homo sapiens, UniProt Q99581 1-238); conditions: protein: recombinant; tags: N-terminal GST; dsDNA, one strand shown
# T1 sequence: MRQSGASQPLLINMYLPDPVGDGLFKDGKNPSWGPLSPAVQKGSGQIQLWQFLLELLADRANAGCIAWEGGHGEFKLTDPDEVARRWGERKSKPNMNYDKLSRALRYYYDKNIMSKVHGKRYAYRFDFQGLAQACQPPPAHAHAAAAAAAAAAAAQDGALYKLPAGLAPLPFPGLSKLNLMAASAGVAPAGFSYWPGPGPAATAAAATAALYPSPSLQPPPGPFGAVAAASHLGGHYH
# Summary of the method: (§1)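 Each value of binding signal is a hexamer's read frequency for a factor divided by the same hexamer's frequency in the tag-only sample. Barcoded, bead-captured GST fusions of human transcription factors made in yeast were pooled with that sample and incubated with 200 nmole of a random double-stranded 16-mer DNA library in Tris/NaCl/DTT/glycerol buffer at room temperature for 30 min. Washing, 0.1% formaldehyde crosslinking, proximity ligation, PCR and Illumina NextSeq500 sequencing followed.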
# [2] = molecular target: ETV5 (Homo sapiens, UniProt P41161 1-510); conditions: protein: recombinant; tags: N-terminal GST; dsDNA, one strand shown
# Summary of the method: as §1
# [3] = molecular target: HSF1 (Homo sapiens, UniProt Q00613 1-529); conditions: protein: recombinant; tags: N-terminal GST; chain copies: 3; dsDNA, one strand shown
# Summary of the method: as §1
# [4] = molecular target: T2, SPIC (Homo sapiens, UniProt Q8N5J4 1-248); conditions: protein: recombinant; tags: N-terminal GST; dsDNA, one strand shown
# T2 sequence: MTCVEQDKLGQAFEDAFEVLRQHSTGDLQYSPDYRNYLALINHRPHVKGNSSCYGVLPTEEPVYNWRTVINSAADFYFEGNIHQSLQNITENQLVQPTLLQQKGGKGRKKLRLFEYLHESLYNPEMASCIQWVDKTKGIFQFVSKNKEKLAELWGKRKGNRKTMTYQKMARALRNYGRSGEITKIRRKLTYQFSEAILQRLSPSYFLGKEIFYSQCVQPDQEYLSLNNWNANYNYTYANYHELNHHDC
# Summary of the method: as §1
# [5] = molecular target: ELF4 (Homo sapiens, UniProt Q99607 1-663); conditions: protein: recombinant; tags: N-terminal GST; dsDNA, one strand shown
# Summary of the method: as §1
# [6] = molecular target: T3, ELK4 (Homo sapiens, UniProt P28324-2 1-405); conditions: protein: recombinant; tags: N-terminal GST; dsDNA, one strand shown
# T3 sequence: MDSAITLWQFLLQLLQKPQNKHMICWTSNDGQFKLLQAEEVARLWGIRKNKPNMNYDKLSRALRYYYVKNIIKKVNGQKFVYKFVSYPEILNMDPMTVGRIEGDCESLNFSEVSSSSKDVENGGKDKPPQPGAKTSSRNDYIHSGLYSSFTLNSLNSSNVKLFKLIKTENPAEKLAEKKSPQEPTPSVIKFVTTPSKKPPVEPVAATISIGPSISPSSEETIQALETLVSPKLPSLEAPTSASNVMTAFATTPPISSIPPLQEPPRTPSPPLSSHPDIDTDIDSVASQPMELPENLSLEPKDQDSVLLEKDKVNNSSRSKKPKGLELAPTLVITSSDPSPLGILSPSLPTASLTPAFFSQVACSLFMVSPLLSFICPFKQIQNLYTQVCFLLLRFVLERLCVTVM
# Summary of the method: as §1
# [7] = molecular target: T4, ETV2 (Homo sapiens, UniProt O00321 1-342); conditions: protein: recombinant; tags: N-terminal GST; dsDNA, one strand shown
# T4 sequence: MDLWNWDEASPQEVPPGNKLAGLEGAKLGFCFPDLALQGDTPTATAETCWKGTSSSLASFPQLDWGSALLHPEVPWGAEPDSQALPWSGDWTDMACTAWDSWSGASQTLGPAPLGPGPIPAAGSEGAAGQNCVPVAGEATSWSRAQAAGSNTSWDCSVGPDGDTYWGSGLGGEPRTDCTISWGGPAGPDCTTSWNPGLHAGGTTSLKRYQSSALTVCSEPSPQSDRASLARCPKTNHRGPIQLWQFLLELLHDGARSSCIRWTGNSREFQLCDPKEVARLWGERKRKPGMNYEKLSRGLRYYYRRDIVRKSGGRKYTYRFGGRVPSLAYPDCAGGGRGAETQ
# Summary of the method: as §1
# [8] = molecular target: T5, ELF3 (Homo sapiens, UniProt P78545 1-371); conditions: protein: recombinant; tags: N-terminal GST; dsDNA, one strand shown
# T5 sequence: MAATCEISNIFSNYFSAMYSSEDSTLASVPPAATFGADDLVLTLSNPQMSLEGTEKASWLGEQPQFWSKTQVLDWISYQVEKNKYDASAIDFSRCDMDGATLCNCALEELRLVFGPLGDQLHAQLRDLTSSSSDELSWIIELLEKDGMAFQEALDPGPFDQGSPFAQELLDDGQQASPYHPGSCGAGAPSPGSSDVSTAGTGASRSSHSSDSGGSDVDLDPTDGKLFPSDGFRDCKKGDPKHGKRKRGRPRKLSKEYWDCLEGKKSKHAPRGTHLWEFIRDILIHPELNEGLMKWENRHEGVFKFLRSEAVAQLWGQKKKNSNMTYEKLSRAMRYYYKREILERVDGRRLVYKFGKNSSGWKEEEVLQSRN
# Summary of the method: as §1
# [9] = molecular target: CRX (Homo sapiens, UniProt O43186 1-299); conditions: protein: recombinant; tags: N-terminal GST; dsDNA, one strand shown
# Summary of the method: as §1
# [10] = molecular target: ETV1 (Homo sapiens, UniProt P50549 1-477); conditions: protein: recombinant; tags: N-terminal GST; dsDNA, one strand shown
# Summary of the method: as §1
# [11] = molecular target: T6, ERF (Homo sapiens, UniProt P50548 1-548); conditions: protein: recombinant; tags: N-terminal GST; dsDNA, one strand shown
# T6 sequence: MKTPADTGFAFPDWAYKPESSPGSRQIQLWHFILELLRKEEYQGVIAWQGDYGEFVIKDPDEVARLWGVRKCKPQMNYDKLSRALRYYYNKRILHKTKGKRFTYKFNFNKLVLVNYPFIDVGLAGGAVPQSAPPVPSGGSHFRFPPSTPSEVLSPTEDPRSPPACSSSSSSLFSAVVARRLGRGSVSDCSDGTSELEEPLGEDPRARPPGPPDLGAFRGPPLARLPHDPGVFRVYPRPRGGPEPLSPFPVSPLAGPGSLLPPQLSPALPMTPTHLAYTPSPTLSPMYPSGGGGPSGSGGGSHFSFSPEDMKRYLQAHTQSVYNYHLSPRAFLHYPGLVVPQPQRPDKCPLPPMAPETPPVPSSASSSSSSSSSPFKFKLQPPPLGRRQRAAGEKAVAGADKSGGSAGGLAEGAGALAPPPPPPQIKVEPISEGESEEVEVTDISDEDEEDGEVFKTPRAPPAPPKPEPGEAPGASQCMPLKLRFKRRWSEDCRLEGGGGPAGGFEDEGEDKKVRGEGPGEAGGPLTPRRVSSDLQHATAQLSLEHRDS
# Summary of the method: as §1
# [12] = molecular target: T7, ETV3L (Homo sapiens, UniProt Q6ZN32 1-361); conditions: protein: recombinant; tags: N-terminal GST; dsDNA, one strand shown
# T7 sequence: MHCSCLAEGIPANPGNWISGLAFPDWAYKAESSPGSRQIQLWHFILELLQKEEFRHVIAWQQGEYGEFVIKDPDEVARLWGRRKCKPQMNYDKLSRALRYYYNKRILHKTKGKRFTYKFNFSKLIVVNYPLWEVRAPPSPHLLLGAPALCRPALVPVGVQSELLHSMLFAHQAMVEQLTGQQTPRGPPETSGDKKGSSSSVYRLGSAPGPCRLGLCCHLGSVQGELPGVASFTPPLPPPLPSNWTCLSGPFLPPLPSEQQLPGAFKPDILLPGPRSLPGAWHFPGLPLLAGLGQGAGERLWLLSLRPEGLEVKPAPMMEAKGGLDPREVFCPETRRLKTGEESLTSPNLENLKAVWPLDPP
# Summary of the method: as §1
# [13] = molecular target: T8, ETS2 (Homo sapiens, UniProt P15036 1-469); conditions: protein: recombinant; tags: N-terminal GST; dsDNA, one strand shown
# T8 sequence: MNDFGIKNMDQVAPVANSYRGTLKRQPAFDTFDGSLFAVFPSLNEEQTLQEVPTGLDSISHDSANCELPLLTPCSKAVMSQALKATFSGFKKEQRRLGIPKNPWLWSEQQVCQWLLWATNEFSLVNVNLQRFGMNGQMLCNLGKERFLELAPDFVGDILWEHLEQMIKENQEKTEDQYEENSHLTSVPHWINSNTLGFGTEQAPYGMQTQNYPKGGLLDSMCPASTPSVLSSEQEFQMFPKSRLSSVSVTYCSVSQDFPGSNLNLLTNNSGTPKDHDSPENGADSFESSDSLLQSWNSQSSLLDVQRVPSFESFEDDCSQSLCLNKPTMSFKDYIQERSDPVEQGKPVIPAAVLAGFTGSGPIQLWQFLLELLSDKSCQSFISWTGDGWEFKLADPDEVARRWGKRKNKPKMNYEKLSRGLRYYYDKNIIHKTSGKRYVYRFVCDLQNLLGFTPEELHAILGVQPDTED
# Summary of the method: as §1
# [14] = molecular target: T9, SPDEF (Homo sapiens, UniProt O95238 1-335); conditions: protein: recombinant; tags: N-terminal GST; dsDNA, one strand shown
# T9 sequence: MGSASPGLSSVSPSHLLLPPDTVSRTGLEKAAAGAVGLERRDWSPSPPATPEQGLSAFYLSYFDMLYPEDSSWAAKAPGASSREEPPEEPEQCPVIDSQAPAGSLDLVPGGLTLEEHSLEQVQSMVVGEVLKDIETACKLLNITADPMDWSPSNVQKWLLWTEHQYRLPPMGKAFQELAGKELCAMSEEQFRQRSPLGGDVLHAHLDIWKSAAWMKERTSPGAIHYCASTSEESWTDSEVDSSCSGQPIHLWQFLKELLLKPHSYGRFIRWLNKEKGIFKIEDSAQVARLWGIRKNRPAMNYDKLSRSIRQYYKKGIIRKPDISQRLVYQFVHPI
# Summary of the method: as §1
# [15] = molecular target: T10, ETV7 (Homo sapiens, UniProt Q9Y603 1-341); conditions: protein: recombinant; tags: N-terminal GST; dsDNA, one strand shown
# T10 sequence: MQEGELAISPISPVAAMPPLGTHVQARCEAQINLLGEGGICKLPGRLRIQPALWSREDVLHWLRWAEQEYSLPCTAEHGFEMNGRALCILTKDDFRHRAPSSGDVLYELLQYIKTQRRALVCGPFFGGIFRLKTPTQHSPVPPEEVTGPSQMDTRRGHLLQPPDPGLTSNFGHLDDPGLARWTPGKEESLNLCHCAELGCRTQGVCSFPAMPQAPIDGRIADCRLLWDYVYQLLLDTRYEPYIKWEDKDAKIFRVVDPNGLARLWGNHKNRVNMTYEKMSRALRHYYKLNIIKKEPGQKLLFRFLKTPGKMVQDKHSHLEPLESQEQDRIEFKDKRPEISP
# Summary of the method: as §1
# [16] = molecular target: T11, ELF5 (Homo sapiens, UniProt Q9UKW6-2 1-255); conditions: protein: recombinant; tags: N-terminal GST; dsDNA, one strand shown
# T11 sequence: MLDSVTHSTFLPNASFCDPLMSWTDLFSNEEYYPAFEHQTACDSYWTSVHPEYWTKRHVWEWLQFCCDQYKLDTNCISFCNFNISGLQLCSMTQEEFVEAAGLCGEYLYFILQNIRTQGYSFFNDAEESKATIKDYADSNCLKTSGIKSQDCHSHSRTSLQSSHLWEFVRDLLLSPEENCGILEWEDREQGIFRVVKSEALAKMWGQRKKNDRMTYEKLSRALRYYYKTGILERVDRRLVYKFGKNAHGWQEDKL
# Summary of the method: as §1
# [17] = molecular target: T12, ETV3 (Homo sapiens, UniProt P41162-2 1-143); conditions: protein: recombinant; tags: N-terminal GST; dsDNA, one strand shown
# T12 sequence: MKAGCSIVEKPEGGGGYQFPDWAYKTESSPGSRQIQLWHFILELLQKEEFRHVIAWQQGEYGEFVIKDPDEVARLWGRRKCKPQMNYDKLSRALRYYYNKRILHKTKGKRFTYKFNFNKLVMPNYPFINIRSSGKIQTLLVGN
# Summary of the method: as §1
# [18] = molecular target: ETV6 (Homo sapiens, UniProt P41212 1-452); conditions: protein: recombinant; tags: N-terminal GST; dsDNA, one strand shown
# Summary of the method: as §1
# ELF4, sequence (Q99607 whole entry): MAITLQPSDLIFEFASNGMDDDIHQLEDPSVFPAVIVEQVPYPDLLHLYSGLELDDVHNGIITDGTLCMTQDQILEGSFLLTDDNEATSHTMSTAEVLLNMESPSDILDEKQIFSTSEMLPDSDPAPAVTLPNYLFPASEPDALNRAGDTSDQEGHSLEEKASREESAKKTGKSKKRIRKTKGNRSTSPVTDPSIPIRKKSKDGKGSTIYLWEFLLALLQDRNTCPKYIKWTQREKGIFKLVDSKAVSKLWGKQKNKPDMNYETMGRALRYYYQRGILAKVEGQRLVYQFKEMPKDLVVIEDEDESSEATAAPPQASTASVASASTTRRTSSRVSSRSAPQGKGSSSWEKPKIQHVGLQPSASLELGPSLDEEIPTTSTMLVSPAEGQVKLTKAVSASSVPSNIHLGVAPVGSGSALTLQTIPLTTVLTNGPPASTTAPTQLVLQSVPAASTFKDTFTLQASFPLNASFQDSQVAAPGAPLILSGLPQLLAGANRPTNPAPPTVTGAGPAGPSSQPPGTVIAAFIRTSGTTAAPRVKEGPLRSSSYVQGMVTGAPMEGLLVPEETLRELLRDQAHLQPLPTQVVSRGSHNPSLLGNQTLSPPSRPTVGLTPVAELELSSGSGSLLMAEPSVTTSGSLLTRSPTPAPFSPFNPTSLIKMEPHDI
# HSF1, sequence (Q00613 whole entry): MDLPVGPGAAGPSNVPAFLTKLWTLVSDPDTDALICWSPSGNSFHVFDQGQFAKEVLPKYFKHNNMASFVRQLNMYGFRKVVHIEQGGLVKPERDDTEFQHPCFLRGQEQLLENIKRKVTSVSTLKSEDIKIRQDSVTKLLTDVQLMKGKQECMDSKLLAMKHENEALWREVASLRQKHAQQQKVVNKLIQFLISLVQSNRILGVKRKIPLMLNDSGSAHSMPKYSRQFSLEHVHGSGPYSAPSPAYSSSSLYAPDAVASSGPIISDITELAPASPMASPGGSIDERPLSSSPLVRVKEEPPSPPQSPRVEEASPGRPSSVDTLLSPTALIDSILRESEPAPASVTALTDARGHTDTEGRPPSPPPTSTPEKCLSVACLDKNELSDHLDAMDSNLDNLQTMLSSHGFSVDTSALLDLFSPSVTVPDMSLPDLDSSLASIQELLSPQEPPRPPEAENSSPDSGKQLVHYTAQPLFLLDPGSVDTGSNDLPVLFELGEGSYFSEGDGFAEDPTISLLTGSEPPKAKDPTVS
# ETV6, sequence (P41212 whole entry): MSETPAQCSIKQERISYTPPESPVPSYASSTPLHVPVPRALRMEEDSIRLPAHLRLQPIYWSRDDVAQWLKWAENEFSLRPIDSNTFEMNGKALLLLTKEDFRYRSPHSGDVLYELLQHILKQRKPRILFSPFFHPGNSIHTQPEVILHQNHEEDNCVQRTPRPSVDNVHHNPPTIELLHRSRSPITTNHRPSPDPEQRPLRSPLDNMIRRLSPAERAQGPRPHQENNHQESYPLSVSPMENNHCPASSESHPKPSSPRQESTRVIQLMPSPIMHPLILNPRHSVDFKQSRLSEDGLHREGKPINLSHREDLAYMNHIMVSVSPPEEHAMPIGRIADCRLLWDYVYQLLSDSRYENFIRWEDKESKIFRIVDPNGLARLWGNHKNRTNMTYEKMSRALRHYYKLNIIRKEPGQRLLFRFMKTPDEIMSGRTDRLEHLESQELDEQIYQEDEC
# ETV1, sequence (P50549 whole entry): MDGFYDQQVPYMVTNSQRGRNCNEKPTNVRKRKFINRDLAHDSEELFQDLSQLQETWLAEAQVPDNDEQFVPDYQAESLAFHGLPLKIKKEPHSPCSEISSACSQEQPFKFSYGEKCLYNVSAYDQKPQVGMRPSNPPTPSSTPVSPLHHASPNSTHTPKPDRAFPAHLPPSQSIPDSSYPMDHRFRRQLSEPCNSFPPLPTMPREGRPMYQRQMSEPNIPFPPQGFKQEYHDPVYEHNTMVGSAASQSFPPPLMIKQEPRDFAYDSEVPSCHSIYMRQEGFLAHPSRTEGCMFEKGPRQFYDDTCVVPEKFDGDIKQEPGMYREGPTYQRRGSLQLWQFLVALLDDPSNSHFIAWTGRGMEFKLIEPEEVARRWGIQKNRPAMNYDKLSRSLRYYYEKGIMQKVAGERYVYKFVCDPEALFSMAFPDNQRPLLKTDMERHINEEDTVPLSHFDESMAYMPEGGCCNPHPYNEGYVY
# ETV5, sequence (P41161 whole entry): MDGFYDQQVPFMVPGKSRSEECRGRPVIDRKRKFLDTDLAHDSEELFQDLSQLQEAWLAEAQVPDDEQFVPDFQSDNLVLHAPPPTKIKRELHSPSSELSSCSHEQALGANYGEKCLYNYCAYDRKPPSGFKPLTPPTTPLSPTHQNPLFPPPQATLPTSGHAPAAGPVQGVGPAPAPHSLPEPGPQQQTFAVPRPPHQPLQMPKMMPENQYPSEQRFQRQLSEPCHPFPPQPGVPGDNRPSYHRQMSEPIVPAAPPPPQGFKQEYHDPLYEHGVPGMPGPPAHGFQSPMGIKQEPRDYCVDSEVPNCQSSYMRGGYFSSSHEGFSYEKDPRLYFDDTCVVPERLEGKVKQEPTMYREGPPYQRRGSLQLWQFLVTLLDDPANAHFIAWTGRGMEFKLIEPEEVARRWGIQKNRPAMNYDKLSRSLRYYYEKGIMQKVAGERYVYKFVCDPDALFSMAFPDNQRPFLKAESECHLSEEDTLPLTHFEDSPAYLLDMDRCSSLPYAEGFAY
# CRX, sequence (O43186 whole entry): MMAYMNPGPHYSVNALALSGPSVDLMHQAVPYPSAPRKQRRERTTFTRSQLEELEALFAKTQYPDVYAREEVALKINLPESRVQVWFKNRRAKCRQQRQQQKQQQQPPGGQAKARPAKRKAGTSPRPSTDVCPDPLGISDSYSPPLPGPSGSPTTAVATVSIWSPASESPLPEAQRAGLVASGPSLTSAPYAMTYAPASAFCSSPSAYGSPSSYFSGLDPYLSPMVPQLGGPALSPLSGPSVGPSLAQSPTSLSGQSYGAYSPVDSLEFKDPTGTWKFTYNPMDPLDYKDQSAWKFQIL
sequence,measurement,setting,value
TATAGG,binding signal,[1],"1.15 fold enrichment (6-mer frequency, TF over GST control)"
same,binding signal,[2],"1.24 fold enrichment (6-mer frequency, TF over GST control)"
same,binding signal,[3],"1.2 fold enrichment (6-mer frequency, TF over GST control)"
same,binding signal,[4],"1.34 fold enrichment (6-mer frequency, TF over GST control)"
same,binding signal,[5],"1.05 fold enrichment (6-mer frequency, TF over GST control)"
same,binding signal,[6],"1.14 fold enrichment (6-mer frequency, TF over GST control)"
same,binding signal,[7],"1.26 fold enrichment (6-mer frequency, TF over GST control)"
same,binding signal,[8],"1.19 fold enrichment (6-mer frequency, TF over GST control)"
same,binding signal,[9],"1.42 fold enrichment (6-mer frequency, TF over GST control)"
same,binding signal,[10],"1.13 fold enrichment (6-mer frequency, TF over GST control)"
same,binding signal,[11],"1.18 fold enrichment (6-mer frequency, TF over GST control)"
same,binding signal,[12],"1.14 fold enrichment (6-mer frequency, TF over GST control)"
same,binding signal,[13],"1.13 fold enrichment (6-mer frequency, TF over GST control)"
same,binding signal,[14],"1.19 fold enrichment (6-mer frequency, TF over GST control)"
same,binding signal,[15],"1.22 fold enrichment (6-mer frequency, TF over GST control)"
same,binding signal,[16],"1.23 fold enrichment (6-mer frequency, TF over GST control)"
same,binding signal,[17],"1.17 fold enrichment (6-mer frequency, TF over GST control)"
same,binding signal,[18],"1.11 fold enrichment (6-mer frequency, TF over GST control)"
